High-throughput results as filed in PubChem BioAssay.
Compounds with a hit are over-represented: about 2.8% of the library has one in this group of screens.
EP2 antag = blocks the human prostaglandin E2 receptor EP2; P43116; C6 glioma cells expressing human EP2, cAMP TR-FRET; cells stimulated with saturating PGE2; inhibition, % at 25 µM; 260,000 tested, 0.52% active;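 active means percent inhibition above 40 after rounding to a whole number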;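 further: rat C6 glioma host cells with rolipram phosphodiesterase inhibitor present; the protocol text gives 20 µM as final concentration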
Wee1 degr inh = human Wee1 degradation inhibition, primary screen | P30291 | HeLa Luc-Wee1K328M stability, luciferase luminescence; 100% = proteasome inhibitor MG132 effect | reporter increase, % at 5 µM | 220,000 tested, 1.2% active | AID 1321;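 active means activation above the mean of all tested compounds plus 3 SD, set per screening run, cut at about 8.8% in these data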;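 further: cells exposed to compound for 20 h before luminescence read; 0% = DMSO alone and 100% = MG132 at 30 µM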
p47phox inh = inhibitors of human p47phox binding | P14598 | p47phox/p22phox peptide binding, fluorescence polarization, 2 h | inhibition, % at 24.7 µM | 220,000 tested, 0.53% active | AID 1274;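 active means inhibition above about 30%, limit read from the data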;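 further: 0% = p47phox with labelled peptide and 100% = labelled peptide alone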
Target sequence (P14598 whole entry, looked up): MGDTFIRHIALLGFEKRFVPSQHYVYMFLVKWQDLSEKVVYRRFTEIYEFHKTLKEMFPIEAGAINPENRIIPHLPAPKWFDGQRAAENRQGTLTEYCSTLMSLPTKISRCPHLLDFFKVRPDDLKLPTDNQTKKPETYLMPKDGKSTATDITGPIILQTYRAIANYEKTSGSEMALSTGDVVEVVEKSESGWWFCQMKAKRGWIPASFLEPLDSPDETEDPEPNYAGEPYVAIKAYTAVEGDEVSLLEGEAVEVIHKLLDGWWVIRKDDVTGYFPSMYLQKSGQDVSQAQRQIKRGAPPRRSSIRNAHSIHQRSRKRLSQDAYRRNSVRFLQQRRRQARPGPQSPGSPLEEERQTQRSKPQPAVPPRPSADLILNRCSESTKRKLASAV
EP2 modulator = modulators of human EP2 prostaglandin E2 receptor. induction, % at 25 µM. EP2-expressing cells, cAMP HTRF FRET, PGE2 co-stimulation. 260,000 tested, 0.83% active;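 active means compounds whose cAMP rise, as percent of the full-agonist control response, exceeds 60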;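 further: rat C6 glioma line stably carrying human EP2 under a CMV promoter; the protocol text gives 20 µM as final concentration; 100% = response of wells given 1 µM PGE2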
Furin inh = inhibitors of human furin; purified furin, fluorogenic substrate cleavage; inhibition, % at 20 µM or 30 µM; 220,000 tested, 0.061% active; AID 463115; in the data active means inhibition above about 25%
HSV augment = HSV replication enhancement; HSV replication augmentation in cells, fold increase; maximum fold increase; 220,000 tested, 0.005% active; in the data active means maximum fold increase above about 1.5; tested in PC3 cells
The depositor's hits bear a star; i = inactive; nt = no result shown.

SMILES	EP2 antag	Wee1 degr inh	p47phox inh	EP2 modulator	Furin inh	HSV augment
C[C@H](Cn1nnc2ccccc21)NC(=O)C1CCN(C(=O)c2cccs2)CC1	6	nt	nt	-5	nt	nt
CC1CCN(c2nc3c(c(=O)n(C)c(=O)n3C)n2Cc2ccc(F)cc2)CC1	9	nt	nt	-1	nt	nt
COCCCn1c(=S)[nH]c2sc3c(c2c1=O)CCCS3	45*	3	-11	-2	-25	i
Cc1ccccc1C(=O)N=c1sccn1C	9	-1	110*	0	-15	i
N[C@@H](CSC1(c2ccc(Cl)cc2)c2ccccc2-c2ccccc21)C(=O)O	44*	nt	nt	5	nt	nt
Clc1cccc(Cl)c1Cn1nnc2ccccc21	8	nt	nt	10	nt	nt
O=C1c2ccccc2C(=O)N1CCCCSc1nnc2ccccn12	19	3	133*	1	-24	i
O=C(CSc1nnc(-c2ccc(F)cc2)o1)NC1CCCCC1	5	10*	-194	-21	-22	i
COC(=O)c1c(C)c2c(C)cc3ccccn3c-2c1C(=O)OC	15	1	6	-32	-5	i
Cc1ccc(-c2oc3ncnc(N)c3c2-c2ccc(C)cc2)cc1	5	3	-17	61*	-18	i
CC(C)COC(=O)c1cccc2c1-c1ccccc1/C2=N\O	nt	3	-1	63*	-19	nt
O=C(O)c1ccc(NC2CC(O)C(CO)O2)cc1 (centres undefined)	10	nt	nt	-4	nt	nt
CN1CCN(c2ccc(NC(=O)CSc3ccccc3)cc2F)CC1	8	9.8*	-8	-12	-10	i
Cc1sc2ncnc(SCC(=O)Nc3ccccc3-c3ccccc3)c2c1C	5	nt	nt	84*	nt	nt
O=C1NC2(CCN(CC(=O)N3CCCCCC3)CC2)Oc2ccccc21	3	nt	nt	-21	nt	nt
Nc1ccn([C@@H]2O[C@H](CO)[C@@H](O)C2O)c(=O)n1 (some centres undefined)	14	-4	-7	nt	nt	i
Cc1ccc(/C=C2\SC(=S)N(CCC(=O)NNS(=O)(=O)c3ccccc3)C2=O)cc1	9	3	-33	65*	-23	i
CCN(C(=O)C1CCCCC1)c1nnc(-c2ccccc2C)s1	13	nt	nt	12	nt	nt
O=C1c2ccccc2C(=O)N1c1ccc(Cc2ccc(N3C(=O)c4ccccc4C3=O)cc2)cc1	49*	nt	nt	15	nt	nt
CCOC(=O)/C(=N/Nc1ccccc1)Sc1nnnn1-c1ccc(C)cc1	2	0	1	-1	-15	i
CCOC(=O)COc1ccc(C2Oc3c(cccc3OC)C=C2[N+](=O)[O-])cc1 (centres undefined)	53*	nt	nt	-85	nt	nt
CCOC(=O)Cn1nnnc1CN(Cc1ccc(C)cc1)Cc1cc2cccc(C)c2[nH]c1=O	1	nt	nt	23	nt	nt
Cc1ccccc1NC(=O)C1CCN(C2=NS(=O)(=O)c3ccccc32)CC1	9	10*	5	14	-19	i
CSc1ccc(-c2nnn(CC(=O)NCc3ccccc3)n2)cc1	5	-1	-9	-17	-15	i
COc1nccnc1NS(=O)(=O)c1ccc(NC(=S)NC(=O)c2ccc(F)c(F)c2)cc1	7	0	-4	-9	-15	i
SMILES	EP2 antag	Wee1 degr inh	p47phox inh	EP2 modulator	Furin inh	HSV augment
Cc1c(N=C/C=C2/N(C)c3ccccc3C2(C)C)c(=O)n(-c2ccccc2)n1C	12	-2	-43	-10	26*	i
COc1ccc(-c2nnc(NC(=O)CSc3ccc(Cl)cc3)s2)cc1OC	5	-1	41*	-10	-17	i
Cc1ccc(N=Nc2c(N)[nH]n3c(=O)cc(C)nc23)cc1	3	-2	-18	9	-2	i
C=CCNC(=O)/C(C#N)=C/c1cc(Br)ccc1OC	10	11*	2	-70	-22	i
O=C(O)CCCn1cc(NC(=O)c2cc(F)c(F)cc2Cl)cn1	11	1	0	61*	-8	i
COc1ccc(N2C(N)=C(C#N)C(c3ccc(O)c(OC)c3)C3=C2CCCC3=O)cc1 (centres undefined)	9	nt	nt	-15	nt	nt
Cc1ccn(CCNC(=O)CSc2nccc3ccccc23)n1	6	nt	nt	-64	nt	nt
Cc1nc2ccc(NC(=O)N3CCOCC3)cc2s1	14	10*	-3	19	-9	i
COc1ccc2cc3cc(C(=O)NCCN4CCc5ccccc5C4)sc3nc2c1	10	-2	-5	-79	-49	i
CC(C)(CCO)NC(=S)NC1CC2C=CC1C2 (centres undefined)	7	-1	-11	-1	-16	i
Cc1ccc(C(=O)Nc2nc(C)c(C(=O)Nc3ccc4c(c3)CCC4)s2)cc1	8	9.8*	-22	-12	-24	i
O=c1oc2ccccc2cc1-c1nc(-c2cccs2)cs1	8	2	52*	61*	-10	i
CCOC(=O)Cc1n[nH]c(=O)c2ccccc12	7	4	2	4	-24	i
Nc1ncc(-c2ccc([N+](=O)[O-])cc2)cn1	5	-2	78*	4	-14	i
CCOc1ccccc1N(C(=O)Nc1cccc(Cl)c1)C1=NC(C)CS1 (centres undefined)	3	0	35*	48	-1	i
Cc1oc2ncnc(N)c2c1C	7	-3	3	-2	-11	i
C=CCn1c(-c2ccccc2)cc(SC)c(C#N)c1=O	13	-3	1	60	-14	i
CC1(C)CC(=O)C2=C(C1)OC1=C(C(=O)CC(C)(C)C1)C2c1ccc(O)c([N+](=O)[O-])c1	8	-1	7	29	-11	i
CCOC(=O)c1ccc(N2CCOCC2)c(NC(=O)c2c(-c3ccccc3)noc2C)c1	6	10*	-11	19	0	i
CCOCCn1c(N2CCC(C)CC2)nc2c1c(=O)[nH]c(=O)n2C	12	nt	nt	4	nt	nt
COc1ccc(C(=O)Nc2c(Cl)cc(Cl)cc2C(=O)N2CCOCC2)cc1	-1	8.9*	-3	6	-15	i
